Assay outcomes deposited in PubChem by several laboratories.
TWEAK Fn14 block = TWEAK-Fn14 signaling inhibition | TWEAK-stimulated Fn14 reporter cells, luciferase luminescence, 8 h | inhibition, % at 10 µM | 360,000 compounds, 2% hits; in the data active = inhibition above about 50%
HIF-2a block = HIF-2a inhibition; 786-0 RCC cells HIF-2a reporter, luciferase luminescence, overnight; inhibition, % at 18.8 µM; 360,000 compounds, 0.72% hits;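 active = inhibition of the luminescence signal of 40% or more relative to plate controls, in a single-dose primary screen at 18.75 µM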
Peg3 prom inh = Peg3 promoter activity inhibition; inhibition, % at 20 µM; 360,000 compounds, 1.7% hits; HeLa PEG-Prom luciferase reporter, luminescence, overnight; AID 588405;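 active = inhibition of at least 50% at 20 µM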
EBV LMP1 NFkB = inhibitors of Epstein-Barr LMP1-induced NF-kappaB reporter; LMP1-induced NF-kappaB luciferase reporter cells, luminescence; inhibition, % at 12.5 µM; 350,000 compounds, 0.69% hits; AID 504558; in the data active = inhibition above about 41%;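 note: 0% = neutral control wells and 100% = reference inhibitor control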
TRPM1 prom inh = reduces MITF-dependent TRPM1 promoter luciferase signal | SK-MEL-5 TRPM1 promoter luciferase, 24 h | inhibition, % at 12.5 µM | 330,000 compounds, 0.83% hits | AID 488899;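 active = mean inhibition across replicates of 60% or more, whatever share of single replicates reaches that level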
TROY signal inh = inhibitors of TROY-dependent NF-kB signaling; Q293 LMP1-TROYcd NF-kB luciferase reporter, 4 h; inhibition, % at 10 µM; 360,000 compounds, 0.98% hits;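 active = compounds whose plate-normalised and pattern-corrected inhibition of the luciferase reporter signal at the single screening dose is 50% or more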
* marks the source's active call; other numbers are inactive results; ? = inconclusive; . = not tested or not shown. The list is not random: actives were taken first. Their share in the collection is about 4%.

SMILES | TWEAK Fn14 block | HIF-2a block | Peg3 prom inh | EBV LMP1 NFkB | TRPM1 prom inh | TROY signal inh
O=C1C(Cc2ccccc2)Nc2ncnc(N3CCc4ccccc4C3)c2N1Cc1ccc(Cl)cc1 (stereo not given) | 7 | 3 | 51* | -14 | 8 | 0
COc1cc(-c2coc3c(C(=O)NCc4ccccc4)cccc23)ccc1O | 39 | -186 | -45 | . | . | 1
COc1ccc(C(=O)NCCn2cc(SCC(=O)N3CCOCC3)c3ccccc32)cc1 | 34 | -31 | -91 | -8 | 3 | 67*
O=C(CCN1C(=O)S/C(=C\c2ccccc2)C1=O)N1CCCCC1 | -15 | -117 | -133 | -11 | -26 | -44
COc1ccc2[nH]c3c(N4CCc5ccccc5C4)ncnc3c2c1 | 92* | -116 | 48 | 18 | 37 | 69*
CCOC(=O)C(NCc1ccco1)(NC(=O)c1ccccc1)C(F)(F)F (stereo not given) | 87* | 22 | 17 | 3 | 5 | 14
COC(=O)c1cn(C(=O)/C=C/c2ccc(OC)c(OC)c2)c2ccccc12 | 38 | -86 | 82* | -33 | -20 | 17
CSc1ccccc1NC(=O)COC(=O)Cn1cc(C(F)(F)F)ccc1=O | -9 | 1 | 3 | -2 | 5 | -4
CC1CC(C)CN(C(=O)c2cccc(N3C(=O)c4ccccc4C3=O)c2)C1 (stereo not given) | -17 | 3 | -8 | 4 | . | 16
COc1cc2[nH]c(=O)n(CCCCCC(=O)N3CCN(c4ccccc4)CC3)c(=O)c2cc1OC | 47 | 26 | 58* | 7 | -9 | 28
CN(C)c1ccc(/C=C2\SC(N3CCCCC3)=NC2=O)cc1 | 83* | -55 | -46 | 28 | 4 | 74*
CCn1c2ccccc2c2cc(/C=N/n3cn[nH]c3=S)ccc21 | 5 | 10 | 46 | 80* | -7 | 32
Cc1ccc(C(=O)Nc2nc(-c3ccc4c(c3)OCCO4)cs2)o1 | 36 | -220 | -186 | -16 | . | 26
CC(C)N=C(NC#N)SCc1ccccc1F | 15 | -4 | 0 | -8 | -1 | 3
COC(=O)CNC(=O)CSc1nc2sc(-c3ccccc3)cc2c(=O)n1-c1ccccc1 | 17 | -40 | -16 | 0 | 6 | 23
CCC1C(=NO)C(CC)C(c2ccccc2)NC1c1ccccc1 (stereo not given) | -6 | 32 | 64* | -6 | -9 | 38
O=C(O)C(=O)/C(=C\c1ccc(Cl)cc1)c1ccc2ccccc2n1 | 34 | -199 | -298 | -41 | -42 | 53*
CCNC1=C(Cl)C(=O)c2ccccc2C1=O | 12 | 67* | -1 | 0 | 74* | -30
Cc1ccc(S(=O)(=O)N(Cc2ccccc2F)C(=O)N2CCN(C)CC2)cc1 | 6 | 16 | 3 | -12 | 2 | 7
O=C(Oc1ccc(C(=S)N2CCCCC2)cc1)c1ccccc1 | -15 | 7 | -9 | -11 | 5 | -32
CC(C)(C)c1nnc(N/N=C/c2cc(Br)ccc2O)n(N)c1=O | 32 | -8 | 73* | ? | 68* | -2
COc1ccc2oc(C(=O)NCCc3ccccc3)c(C)c2c1 | 82* | 8 | -19 | 54* | 17 | 70*
O=C(NC(Sc1ccc(Cl)cc1)C(=O)O)c1ccccc1 (stereo not given) | 15 | 10 | 20 | -18 | . | -42
CC(Oc1ccc(Br)cc1)C(=O)N(Cc1ccccc1)c1c(N)n(Cc2ccccc2)c(=O)[nH]c1=O (stereo not given) | -7 | 20 | 12 | 15 | . | 5
NNc1nc2cc3c(cc2s1)OCCO3 | 53* | -43 | -83 | -7 | 15 | 30
SMILES | TWEAK Fn14 block | HIF-2a block | Peg3 prom inh | EBV LMP1 NFkB | TRPM1 prom inh | TROY signal inh
COc1ccc(C2=Nn3c(nnc3-c3ccccc3Cl)SC2)cc1OCC1CC1 | 32 | 24 | 37 | 12 | 36 | 61*
COc1cc(CNC(C)c2ccccc2)cc(Br)c1OCc1ccc(F)cc1 (stereo not given) | 4 | 16 | 59* | 4 | 10 | -7
CC1(C)CC(=O)c2cc(C(=O)NCc3ccco3)c(=O)n(-c3ccccc3)c2C1 | 83* | 5 | 16 | 12 | -6 | .
CCc1nc2ccc(C(=O)Nc3cc(-c4ccccc4)ccc3OC)cn2c1N(CC)CCN(C)C | 2 | -24 | 84* | . | . | 1
NC1=NC(=Nc2cccc(S(N)(=O)=O)c2)c2ccccc21 | 14 | 16 | 9 | -10 | 14 | 8
Cc1cc(OCC(O)CN2CCc3ccccc3C2)ccc1Cl (stereo not given) | 10 | -16 | -3 | -7 | -7 | -10
O=C1c2ccccc2C(=O)c2[nH]c(=O)[nH]c21 | 45 | 7 | 82* | 89* | 101* | 54*
COc1ccc(N(CC(=O)NCCSCc2ccco2)S(=O)(=O)c2ccccc2)cc1Cl | 2 | 22 | 4 | 2 | -16 | 8
O=C(Nc1cccc(Br)c1)c1ccc2c(c1)SC1=NS(=O)(=O)CCN12 | -1 | 1 | 19 | 16 | 1 | -8
Cc1cccc(N=C2NC(=O)S/C2=C\c2ccco2)c1 | 20 | -23 | 3 | 3 | 3 | -18
Cc1cc(C2CCCCC2)n(O)c(=O)c1 | -15 | 20 | 51* | 25 | 78* | 7
Cc1cc(/C=C2/C(=O)NN(c3ccccc3)C2=O)c(C)n1-c1ccc(O)cc1 | 88* | -1 | -59 | 37 | 2 | 83*
O=C(O)C(=Cc1cccc([N+](=O)[O-])c1)c1ccccc1 | -19 | 10 | -3 | -4 | . | 7
Cc1ccc(C(=O)Nc2cccc(C(F)(F)F)c2)cc1Nc1cnccn1 | -33 | 1 | -3 | 16 | 5 | -26
CN(Cc1cn(Cc2cccc(Cl)c2)nn1)C1CN(Cc2cn(Cc3cccc(Cl)c3)nn2)S(=O)(=O)C1 (stereo not given) | -12 | 4 | . | . | . | 8
CC1(C)C[C@H](O)[C@]2(CO)CC[C@]3(C)C(=CCC4[C@@]5(C)CC[C@H](O)C(C)(C)C5CC[C@]43C)[C@@H]2C1 (stereo not given in full) | -47 | 8 | 9 | 0 | . | 2
N#CCCN(C(=O)c1cc2c(s1)-c1ccccc1S(=O)(=O)C2)c1ccccc1 | -9 | 20 | 16 | -2 | -5 | 17
O=C(Nc1ccc(Cn2cccn2)cc1)c1ccc(COc2ccc(Br)cc2)cc1 | -10 | 7 | 17 | -3 | 1 | -4
Cc1nn(C)c(C)c1S(=O)(=O)N1CCC(C(=O)Nc2ccc3c(c2)OCCO3)CC1 | 79* | -8 | -54 | 19 | 15 | 66*
Cc1cnc(NC(=O)C2COc3ccccc3O2)s1 (stereo not given) | 95* | -2 | 15 | 26 | 34 | 60*
